Assay outcomes from PubChem BioAssay.
Rows were chosen to be rich in hits. Some 6.9% of all compounds tested hit in one or more screens of this group.
PLK1 PBD inh – PLK1 (human) polo-box domain binding inhibition; P53350; Plk1 PBD binding of FITC phosphopeptide, fluorescence polarization; Potency, µM, without a hit: max response, negative = inhibition, usual class: inhibitors; actives 2.8% (n = 360,000); AID 720504; further: series mostly up to about 57 µM; on the % scale 0 is the no-effect control and ±100 the full control effect; nearly all actives have a fitted effect of over 65% in size
L3MBTL1 inh – inhibitors of human L3MBTL1 | AlphaScreen L3MBTL1–H3K9me1 peptide binding | Potency, µM (doses to about 57.1 µM), for the others: at the highest dose activity, negative = inhibition, actives largely listed as inhibitors | actives 0.66% (n = 230,000) | AID 485360; further: on the % scale 0 is the no-effect control and ±100 the full control effect; nearly all actives have a fitted effect of over 60% in size
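Read-out is AlphaScreen signal from streptavidin donor and nickel chelate acceptor beads (10 ug/mL final each) bridging L3MBTL1 (50 nM) and biotinylated K9-monomethylated H3(1-15) peptide (75 nM), after 30 min compound exposure at room temperature.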
VDR inh – vitamin D3 receptor (human) inhibition | P11473 | VDR-SRC2-3 peptide fluorescence polarization, 2 h | Potency, µM, without a hit: max response, negative = inhibition, usual class: inhibitors | actives 0.93% (n = 400,000) | AID 504847; further: on the % scale 0 is the no-effect control and ±100 the full control effect
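Fluorescence polarization assay of small-molecule disruption of VDR binding to coregulator peptide SRC2-3. Compounds and controls pin-transferred, then read after 2 h incubation at ambient room temperature.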
BAZ2B block – inhibitors of human BAZ2B bromodomain. actives 4.4% (n = 360,000). AlphaScreen BAZ2B-H3K14Ac peptide displacement. AID 504333. Potency, µM (doses to about 114 µM), inactives show at the highest dose activity change, negative = inhibition, usual class: inhibitors; further: on the % scale 0 is the no-effect control and ±100 the full control effect; nearly all actives have a fitted effect of over 60% in size
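Complex of BAZ2B and biotin-H3K14Ac (50 nM apiece) forms over 30 min at RT, then faces library compounds up to 110 uM for another 30 min; AlphaScreen beads added, 20 min dark incubation, luminescence read.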
HP1b chromo inh – HP1-beta chromodomain-methylated histone interaction inhibition; P83916; AlphaScreen HP1-beta / biotin-H3K9me3 peptide binding; Potency, µM (top dose mostly 114 µM), for the others: top-dose activity change, negative = inhibition, most hits filed as inhibitors; actives 0.56% (n = 390,000); further: nearly all actives have a fitted effect of over 70% in size
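AlphaScreen: HP1-beta (50 nM) preformed 30 min with biotin-H3(1-18)K9me3 peptide (50 nM) in PBS pH 7.4, 0.01% Tween-20. Compound added for 30 min at RT, then streptavidin donor/nickel chelate acceptor beads (10 ug/mL) for 30 min.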
JMJD2A Tudor inh – inhibitors of human JMJD2A Tudor domain; O75164; AlphaScreen JMJD2A-Tudor / H3K4me3 peptide binding; Potency, µM (series often up to 114 µM), for the others: at the highest dose activity change, negative = inhibition, usual class: inhibitors; actives 4.4% (n = 390,000); further: on the % scale 0 is the no-effect control and ±100 the full control effect; nearly all actives have a fitted effect of over 50% in size
Target sequence (O75164 whole entry, looked up, the tested form may be a part): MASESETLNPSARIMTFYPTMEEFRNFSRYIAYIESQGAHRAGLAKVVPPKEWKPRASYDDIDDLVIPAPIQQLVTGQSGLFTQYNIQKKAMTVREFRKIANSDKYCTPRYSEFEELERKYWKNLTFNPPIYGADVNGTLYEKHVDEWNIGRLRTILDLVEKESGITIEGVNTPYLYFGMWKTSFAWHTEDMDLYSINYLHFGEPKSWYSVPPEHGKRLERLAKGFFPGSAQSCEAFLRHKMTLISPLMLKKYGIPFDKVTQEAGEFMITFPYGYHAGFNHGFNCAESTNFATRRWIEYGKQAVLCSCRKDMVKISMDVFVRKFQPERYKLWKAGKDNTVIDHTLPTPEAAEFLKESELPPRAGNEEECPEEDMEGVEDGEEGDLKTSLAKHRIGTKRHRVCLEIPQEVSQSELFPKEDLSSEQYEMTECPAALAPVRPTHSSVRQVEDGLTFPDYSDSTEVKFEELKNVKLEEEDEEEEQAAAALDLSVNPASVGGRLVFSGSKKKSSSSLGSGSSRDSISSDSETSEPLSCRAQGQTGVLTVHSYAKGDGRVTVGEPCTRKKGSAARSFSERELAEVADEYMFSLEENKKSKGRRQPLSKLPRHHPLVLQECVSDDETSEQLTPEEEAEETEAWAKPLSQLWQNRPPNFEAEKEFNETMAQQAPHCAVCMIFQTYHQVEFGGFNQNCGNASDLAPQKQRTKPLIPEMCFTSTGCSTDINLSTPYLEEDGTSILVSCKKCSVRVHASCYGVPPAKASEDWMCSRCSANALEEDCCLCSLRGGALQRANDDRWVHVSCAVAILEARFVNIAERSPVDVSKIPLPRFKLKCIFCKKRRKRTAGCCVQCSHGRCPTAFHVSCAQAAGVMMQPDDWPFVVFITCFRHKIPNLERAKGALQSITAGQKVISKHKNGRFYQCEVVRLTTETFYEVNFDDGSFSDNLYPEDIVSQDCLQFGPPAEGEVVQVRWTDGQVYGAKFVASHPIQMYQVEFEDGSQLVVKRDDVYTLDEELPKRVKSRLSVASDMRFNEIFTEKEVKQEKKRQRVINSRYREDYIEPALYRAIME
* = called active by the depositor; u = inconclusive; x = no result shown; [ ] = another dose, or the depositor's remark. The call rests on the fitted dose curve; in most records, active means well fitted curve in the direction sought with a large enough effect; inconclusive means small, poorly fitted or top-dose-only effect, or another doubt; inactive means no such curve, though single readings can be large; an effect the other way counts as inactive or inconclusive. Potency means the concentration at half of the fitted maximal effect.

SMILES | PLK1 PBD inh | L3MBTL1 inh | VDR inh | BAZ2B block | HP1b chromo inh | JMJD2A Tudor inh
Nc1c(/C=C2/C=CC(=O)C(O)=C2)c(=O)nc2sc(CC(=O)N3CCCCC3)nn12 | -1% | x | 15% | 10µM* | 53% | u
Cc1cccn2c(=O)c3cc(C(=O)NC4CCCCC4)c(=N)n(Cc4ccccc4)c3nc12 | 2% | x | -10% | 25µM* | 34% | -5%
CC(C)(C)NC(=O)N1CCCC(C(=O)c2cccc(Cl)c2)C1 (centres undefined) | -13% | 8% | 24% | 5% | 23% | -12%
CCOC(=O)c1cc(C)n(-c2ccccc2)c1C | -13% | -12% | 4% | 79µM* | 1% | -29%
Cc1nn(-c2ccc(F)cc2)c(Cl)c1C(=O)NCC1CCCO1 (centres undefined) | -14% | 2% | 89µM* | 9% | 20% | -3%
COc1ccccc1N1CCN(CCCOc2ccc(F)cc2)CC1 | -2% | x | 11% | u | u | 2.2µM*
Cc1ccc2c(c1)c1c(c(=O)n(-c3cccc(Cl)c3)c(=O)n1CC(=O)Nc1c(C)cccc1C)n2C | x | x | 7% | -13% | -4% | -13%
CCOP(=O)(OCC)C(C)(C)NC(=O)Nc1ccc(Cl)c(Cl)c1 | -8% | 6% | 0% | 2% | 31% | -12%
CN(C)c1ccc(N=Cc2cccn2C)cc1 | -7% | x | u | 20µM* | -34% | 50µM*
CC1C2=C(CC(C)(C)CC2=O)NC2=C1C(=O)CC(C)(C)C2 | -4% | -4% | -13% | 6% | 54% | 0%
O=C(O)c1ccc(N/N=C/c2ccc(OC(=O)c3ccccc3Cl)cc2)cc1 | 30µM* | -14% | -8% | 89µM* | u | u
CCC(=O)Nc1nc(=S)ss1 | 21µM* | x | 45µM* | u | u | -35%
NS(=O)(=O)c1ccc(NC(=S)NCC2CCCO2)cc1 (centres undefined) | 24µM* | 9% | -19% | -4% | u | -12%
COc1ccc(C=NNc2nc3ccccc3s2)cc1 | -17% | x | -19% | x | -22% | -24%
S=C(Nc1ccc(Oc2ccccc2)cc1)N1CCN(c2ccccn2)CC1 | 24µM* | -9% | -12% | -20% | -3% | -4%
Cc1ccc(C(=O)NN(C)c2nc3ccccc3nc2C(F)(F)F)cc1 | -2% | -2% | 15% | 6% | 35% | 2%
CC(=O)c1cccc(NC(=O)c2cccc(NC(=O)c3ccco3)c2)c1 | -13% | 9% | -9% | 79µM* | 55% | -15%
CCCc1cc(C(N)=O)c(NC(=O)c2ccco2)s1 | 27µM* | 6% | -6% | 1% | -15% | -23%
COC(=O)N/N=C/c1cc(C)n(-c2ccccc2)c1C | u | -1% | 2% | -31% | 6% | -25%
O=C(c1ccccc1)c1ccc(Oc2ccc([N+](=O)[O-])cc2[N+](=O)[O-])cc1 | -9% | x | -8% | x | u | 7.1µM*
CC(=O)c1ccc(NC(=O)CCn2nc(C)c(S(=O)(=O)N3CCC(C)CC3)c2C)cc1 | x | x | 5% | 1% | 24% | -11%
CCc1nnc(N/N=C/c2ccc(N3CCC(C)CC3)c([N+](=O)[O-])c2)n1N | -1% | -5% | 18µM* | u | -5% | u
CC(=O)c1cc2c(cc1N/C(=N/S(=O)(=O)c1ccc(C)cc1)c1ccc(F)cc1)OCO2 | x | x | 1% | -8% | 12% | -17%
CN(C)/C=C/c1c([N+](=O)[O-])c2ccc(O)cc2n1-c1ccccc1 | 0% | -4% | u | 35µM* | -28% | u
CCc1cc2c(=O)n3c(nc2s1)-c1[nH]c2ccc(OC)cc2c1CC3 | -7% | 3% | 16% | 8% | 21% | 22µM*
SMILES | PLK1 PBD inh | L3MBTL1 inh | VDR inh | BAZ2B block | HP1b chromo inh | JMJD2A Tudor inh
CCCC(C)NC(=O)CSc1nc(-c2ccccc2)cn1N (centres undefined) | 27µM* | -4% | -4% | -14% | -11% | u
O=C(NNC(=O)c1cccc(-n2cccc2)c1)c1ccc(F)cc1 | -27% | 22µM* | -14% | 40µM* | -22% | u
Cc1ccc(NS(=O)(=O)c2ccc3c(c2)[C@H]2C=CC[C@H]2[C@@H](c2ccc(F)cc2)N3)cc1C | x | x | -16% | u | -8% | u
CC(C)CCN(C(=S)Nc1cccc(F)c1)C1CCN(C(C)C)CC1 | -5% | x | -8% | 3% | 12% | -12%
COc1ccc(OC)c(NC(=O)COc2coc(CN3CCc4ccccc43)cc2=O)c1 | -5% | -21% | 18% | u | 6% | -28%
O=C(COc1cccc(C(F)(F)F)c1)N1CCN(c2ccccc2O)CC1 | -7% | x | 19% | u | 8% | -17%
O=C(OCC#CCSc1nnc(-c2cccc3ccccc23)o1)c1ccc(F)cc1F | x | x | x | x | x | 26%
CCOc1nc(Nc2ccc(OC)c(Cl)c2)nc(N2CCN(c3ccc(OC)cc3)CC2)n1 | -9% | x | 10% | 11µM* | u | 35µM*
COCCCNC(=O)Cn1c(=O)n(-c2ccc(C)cc2)c(=O)c2c1c1cc(C)ccc1n2C | x | x | -3% | -2% | 6% | -13%
CC(=O)N1CCc2c(sc3c2c(=O)n(-c2ccccc2)c(=O)n3CC(=O)Nc2cccc(C)c2)C1 | x | x | -12% | -1% | 18% | -19%
CCCCC(=O)NCCc1c(Cc2ccccc2)[nH]c2ccccc12 | x | x | -22% | x | x | x
CCCCOC(=O)Nc1ccc(N2CCCCC2)cc1 | -7% | -25% | -12% | u | u | 28µM*
